The sample as a whole holds a higher share of hits than the screen did.
Tgondii IFNg: blocks Toxoplasma gondii growth in the presence of IFN-gamma | Toxoplasma gondii growth in IFN-gamma-treated host cells; active compounds read low | activity change, negative = inhibition, % (concentration not given with the values) | actives 3.8% (n = 69,000); in the data active = activity change below about -70%, passing the limit was not always enough;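 note: host cells are HeLa cells infected with Toxoplasma gondii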
A number is an active result; i = inactive.

SMILES | Tgondii IFNg
CSc1ccccc1NC(=O)CCC(=O)N1C[C@H](OC(C)C)[C@@H](O)C1 | i
COc1ccc(OC)c(CNc2nc(-c3nnc(-c4ccc(C)cc4)o3)nc3ccccc23)c1 | i
Cc1nn(-c2ccccc2)c(C)c1C(N)=O | i
CCOC(=O)NC(Nc1cc(C)on1)(C(F)(F)F)C(F)(F)F | i
CCCCCCCCCCCCCCCCCCCCCC(=O)O | i
O=C(NC1CCCC1)N1CC[C@H]2CN(Cc3ccc(Cl)cc3)S(=O)(=O)[C@@H]2CC1 | -89
CN1C(=O)c2cc(NC(=O)C3CCOCC3)ccc2OC[C@@H]2O[C@H](CC(=O)NCCc3ccncc3)CC[C@H]21 | i
CCc1ccc(NC(=O)NCC(c2cccnc2)c2cn(C)c3ccccc23)cc1 (configuration not stated) | i
COc1ccc(-c2nc3c(s2)CN(S(=O)(=O)Cc2ccccc2)CC3)cc1OC | i
Cc1cc(C)n(CC(C)NCC(=O)Nc2ccc(Cl)cc2F)n1 (configuration not stated) | i
Cc1ccc(Nc2nc(C(=O)NCCC3=CCCCC3)nc3ccccc23)cc1 | i
COC(=O)c1c(NCCN2CCCc3ccccc32)c2cc(F)ccc2[nH]c1=O | i
c1cnc(N2CCCC3(CC(n4cnnc4)CO3)C2)nc1 (configuration not stated) | i
CCOC(=O)c1noc(Oc2ccc(Cl)cc2Cl)n1 | i
O=C(NCCc1csc(-c2ccccc2)n1)c1cccs1 | i
Cc1ccc(C)c(NC(=O)N2CCC3(CC2)NC(=O)c2ccccc2N3C)c1 | i
Cc1cc(CN(C)C(=O)c2cccc(NCc3ccc(C)s3)c2)on1 | i
COCCN1C(=O)CCC12CCC(NC(=O)c1cc(C)on1)CC2 (configuration not stated) | i
CC(CCN1CCC2(CC1)C(=O)N(Cc1ccccc1)C(=O)N2C)c1ccccc1 (configuration not stated) | i
CSc1nnc(-c2ccccc2)n1C | i
Cc1cc(C)n(Cc2nc(-c3ccc(NC(=O)c4cc(F)cc(F)c4)cc3)oc2C)n1 | i
Cc1ccc(CCNC(=O)c2nc(N3CCOCC3)c3ccccc3n2)cc1 | -84.3
O=C(Nc1cccc(-c2cc3ccccc3oc2=O)c1)c1ccc(Br)o1 | i
C[C@@H](NC(=O)C[C@@H]1CC[C@H]2[C@@H](COC[C@H](O)CN2C(=O)Nc2cccc(Cl)c2)O1)c1ccccc1 | i
CC(C)NC(=O)N1Cc2cc(C(=O)NC3Cc4ccccc4C3)nc(-c3cccc(-c4cccnc4)c3)c2[C@H]1CCO | i
SMILES | Tgondii IFNg
CCCCC1(Cc2ccccc2)C(=O)c2cccc3c4ccccc4n(c23)C1=O (configuration not stated) | i
CN1CC[C@@H](c2c(O)cc(O)c3c(=O)cc(-c4ccccc4Cl)oc23)[C@@H]1CO | -74
COc1ccccc1CC(=O)N1CCCC1c1cc2nc(C)cc(C(F)(F)F)n2n1 (configuration not stated) | i
Cn1nc(-c2ccccn2)c2c1NC(=O)CC2c1cc2ccc(F)cc2[nH]c1=O (configuration not stated) | i
Cc1cc(I)ccc1Nc1c(C(=O)NOCC2CC2)cc(F)c(F)c1F | -82
OC[C@H]1O[C@@H](n2cnc3c(Nc4ccccc4)ncnc32)[C@H](O)[C@@H]1O | -83
COc1cccc(S(=O)(=O)Nc2ccc3c(c2)C(=O)N(C)C[C@H](OC)[C@H](C)CN(Cc2ccccc2F)[C@@H](C)CO3)c1 | i
c1cncc(C[C@@H]2[C@H](N3CCOCC3)CCN2Cc2ccco2)c1 | i
CC(C)(C)c1ccc(S(=O)(=O)Nc2ccc(C34CC5CC(CC(C5)C3)C4)cc2)cc1 | -96.2
COc1cccc(S(=O)(=O)Nc2ccc3c(c2)C(=O)N(C)C[C@H](OC)[C@@H](C)CN(Cc2ccccc2F)[C@H](C)CO3)c1 | i
C[C@@H]1CCCCO[C@@H](CN(C)Cc2ccc(Cl)c(Cl)c2)[C@@H](C)CN([C@@H](C)CO)C(=O)c2cc(NS(=O)(=O)c3cccs3)ccc2O1 | i
COc1ccc(-c2nc(CCNC(=O)c3ccc(OC)cc3OC)cs2)cc1 | i
CCCc1nc(C(=O)Nc2cnc3n2CCCC3)cs1 | i
CCn1c(-c2cc(NC(=O)c3cccnc3)n[nH]2)cc2ccccc21 | -105
CNC(=O)c1cc(Oc2ccc(NC(=O)Nc3ccc(Cl)c(C(F)(F)F)c3)cc2)ccn1 | -79.5
CC(C)C(=O)NCCc1csc(C2CCCN(C(=O)/C=C/c3cccs3)C2)n1 (configuration not stated) | i
COc1ccc2c3c(n(C)c2c1)[C@@H](CO)N(C(=O)Nc1ccc(F)cc1)CC31CCN(Cc2ccccn2)CC1 | i
COc1ccc(-c2nc3c(s2)CN(S(=O)(=O)c2ccc(C(C)C)cc2)CC3)cc1 | i
COC(=O)CC(=O)CCc1cc(OC)no1 | i
Cc1noc(C)c1NC(=O)N(C)C[C@@H]1OCCCC[C@@H](C)Oc2ccc(NC(=O)Nc3ccc(C(F)(F)F)cc3)cc2C(=O)N([C@@H](C)CO)C[C@H]1C | i
O=C(c1ccco1)N1CC2CC(CN(CC3CCOC3)C2)C1 (configuration not stated) | i
Cc1ccc(NC(=O)c2nnn(Cc3nc(-c4cccc(Cl)c4)oc3C)c2C)cc1F | i
COc1cc2cc(N)c(C3CCN(C(=O)C(C)n4cncn4)CC3)nc2cc1OC (configuration not stated) | i
CCOC(=O)c1noc2ncn(Cc3nc(-c4ccc(C)cc4)oc3C)c(=O)c12 | i
O=c1[nH]c2ccccc2nc1/C=C/c1cccs1 | i
SMILES | Tgondii IFNg
N=c1scc(-c2ccccc2)n1-c1cc(C(F)(F)F)ccc1N1CCOCC1 | i
CNCc1cc(-c2ccc(F)cc2OC)ccc1OC | i
Cc1ccc(-c2nc(NC(=O)c3cc(C(C)(C)C)nn3C)sc2C)cc1Cl | -78
Cc1cc(C)c(CN(Cc2cnn(C)c2)CC(C)C)c(C)c1CO | i
O=C(Nc1ccc(-c2nc(-c3ccccc3)co2)cc1)Nc1ccccc1Cl | i
CCCCNC(=O)CCC1N=C2c3ccccc3N=C(SCc3cc(=O)n4ccccc4n3)N2C1=O (configuration not stated) | i
COc1ccc(CNc2nc(-c3nnc(-c4ccccc4)o3)nc3ccccc23)cc1 | i
Cc1ccsc1[C@@H]1CCN(Cc2cc(CC(C)C)n[nH]2)C[C@H]1O | i
CSc1ccc(C(=O)N(Cc2ccccn2)CC(C)C)cc1 | i
CCN1c2cc(C)ccc2-n2cccc2C12CCN(S(=O)(=O)c1cccc(Cl)c1)CC2 | -84
COc1cc(OC)cc(C(=O)N2CCCC3(C2)Nc2cccnc2NC3=NC2CCCC2)c1 (configuration not stated) | i
O=C(c1ccc(F)c(F)c1Nc1ccc(I)cc1F)N1CC(O)([C@@H]2CCCCN2)C1 | i
CCCc1nc(CN(CC)C(=O)c2cccnc2C)no1 | i
Cc1nonc1CN(C)C(=O)c1cccc(NCc2cccnc2)c1C | i
Cc1nc(CC(=O)N2CCCC2c2ccc3c(NCc4ccccc4)n[nH]c3n2)cs1 (configuration not stated) | -76
Cc1ccc(-c2nc(CN3CCN(C(=O)NC4CCCCC4)CC3)c(C)o2)cc1 | i
NC(=O)c1csc(-c2ccc(F)cc2F)n1 | -107
CC(C)n1cnc2c(-c3cccnc3)nc(C3CCN(Cc4ccccn4)CC3)cc21 | i
CCN(C[C@@H]1[C@@H](c2ccccc2)[C@H](CO)N1C(=O)COC)S(C)(=O)=O | i
O=C(NCCCN1CCCCC1)C1CN(S(=O)(=O)c2cccnc2)CC12CCCCC2 (configuration not stated) | i
O=C(Nc1ccc(N2CCC(NC3Cc4ccccc4C3)CC2)cc1)C1CCCC1 | i
O=c1[nH]c(O)c(N=Nc2ccc(S(=O)(=O)N3CCCC3)cc2)c(=O)[nH]1 | -74
Cc1c(C(=O)Nc2ccc(N3CCC(N4CCOCC4)CC3)c(C#N)c2)cnn1-c1ccc(Cl)cc1 | -83.9

From PubChem BioAssay
